From the supplement of paper PMC10849652
The full data set covers some 7,900 targets. This sample favours those with a hit. About 0.6% of all pairs of compound and target were hits.

Compound: CCN(CCCOc1ccc2c(Nc3cc(CC(=O)Nc4cccc(F)c4)[nH]n3)ncnc2c1)CCOP(=O)(O)O [barasertib]
Assay: log2 fold change, soluble protein after heating vs DMSO (PISA); higher = thermal stabilisation; K562 cells, 10 uM, 30 min; active = over 0.2 and 3.5 SD of the protein, either way, in both replicates (recomputed)
Procedure, shortened: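 K562 cells at 2×10^6 cells/mL were given 10 μM compound for 30 min. Aliquots then went through 3 min of heating across 48°C-58°C, were pooled, and were extracted in PBS with 0.5% NP-40 at 4°C, and the supernatant after 21,000xg for 90 min was quantified by TMTpro 16plex LC-MS/MS with channel sums equalised. Thermal stability relative to control samples, from duplicates, is given as log2 fold change.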

Chain of UniProt P50851 (P50851 whole entry, looked up): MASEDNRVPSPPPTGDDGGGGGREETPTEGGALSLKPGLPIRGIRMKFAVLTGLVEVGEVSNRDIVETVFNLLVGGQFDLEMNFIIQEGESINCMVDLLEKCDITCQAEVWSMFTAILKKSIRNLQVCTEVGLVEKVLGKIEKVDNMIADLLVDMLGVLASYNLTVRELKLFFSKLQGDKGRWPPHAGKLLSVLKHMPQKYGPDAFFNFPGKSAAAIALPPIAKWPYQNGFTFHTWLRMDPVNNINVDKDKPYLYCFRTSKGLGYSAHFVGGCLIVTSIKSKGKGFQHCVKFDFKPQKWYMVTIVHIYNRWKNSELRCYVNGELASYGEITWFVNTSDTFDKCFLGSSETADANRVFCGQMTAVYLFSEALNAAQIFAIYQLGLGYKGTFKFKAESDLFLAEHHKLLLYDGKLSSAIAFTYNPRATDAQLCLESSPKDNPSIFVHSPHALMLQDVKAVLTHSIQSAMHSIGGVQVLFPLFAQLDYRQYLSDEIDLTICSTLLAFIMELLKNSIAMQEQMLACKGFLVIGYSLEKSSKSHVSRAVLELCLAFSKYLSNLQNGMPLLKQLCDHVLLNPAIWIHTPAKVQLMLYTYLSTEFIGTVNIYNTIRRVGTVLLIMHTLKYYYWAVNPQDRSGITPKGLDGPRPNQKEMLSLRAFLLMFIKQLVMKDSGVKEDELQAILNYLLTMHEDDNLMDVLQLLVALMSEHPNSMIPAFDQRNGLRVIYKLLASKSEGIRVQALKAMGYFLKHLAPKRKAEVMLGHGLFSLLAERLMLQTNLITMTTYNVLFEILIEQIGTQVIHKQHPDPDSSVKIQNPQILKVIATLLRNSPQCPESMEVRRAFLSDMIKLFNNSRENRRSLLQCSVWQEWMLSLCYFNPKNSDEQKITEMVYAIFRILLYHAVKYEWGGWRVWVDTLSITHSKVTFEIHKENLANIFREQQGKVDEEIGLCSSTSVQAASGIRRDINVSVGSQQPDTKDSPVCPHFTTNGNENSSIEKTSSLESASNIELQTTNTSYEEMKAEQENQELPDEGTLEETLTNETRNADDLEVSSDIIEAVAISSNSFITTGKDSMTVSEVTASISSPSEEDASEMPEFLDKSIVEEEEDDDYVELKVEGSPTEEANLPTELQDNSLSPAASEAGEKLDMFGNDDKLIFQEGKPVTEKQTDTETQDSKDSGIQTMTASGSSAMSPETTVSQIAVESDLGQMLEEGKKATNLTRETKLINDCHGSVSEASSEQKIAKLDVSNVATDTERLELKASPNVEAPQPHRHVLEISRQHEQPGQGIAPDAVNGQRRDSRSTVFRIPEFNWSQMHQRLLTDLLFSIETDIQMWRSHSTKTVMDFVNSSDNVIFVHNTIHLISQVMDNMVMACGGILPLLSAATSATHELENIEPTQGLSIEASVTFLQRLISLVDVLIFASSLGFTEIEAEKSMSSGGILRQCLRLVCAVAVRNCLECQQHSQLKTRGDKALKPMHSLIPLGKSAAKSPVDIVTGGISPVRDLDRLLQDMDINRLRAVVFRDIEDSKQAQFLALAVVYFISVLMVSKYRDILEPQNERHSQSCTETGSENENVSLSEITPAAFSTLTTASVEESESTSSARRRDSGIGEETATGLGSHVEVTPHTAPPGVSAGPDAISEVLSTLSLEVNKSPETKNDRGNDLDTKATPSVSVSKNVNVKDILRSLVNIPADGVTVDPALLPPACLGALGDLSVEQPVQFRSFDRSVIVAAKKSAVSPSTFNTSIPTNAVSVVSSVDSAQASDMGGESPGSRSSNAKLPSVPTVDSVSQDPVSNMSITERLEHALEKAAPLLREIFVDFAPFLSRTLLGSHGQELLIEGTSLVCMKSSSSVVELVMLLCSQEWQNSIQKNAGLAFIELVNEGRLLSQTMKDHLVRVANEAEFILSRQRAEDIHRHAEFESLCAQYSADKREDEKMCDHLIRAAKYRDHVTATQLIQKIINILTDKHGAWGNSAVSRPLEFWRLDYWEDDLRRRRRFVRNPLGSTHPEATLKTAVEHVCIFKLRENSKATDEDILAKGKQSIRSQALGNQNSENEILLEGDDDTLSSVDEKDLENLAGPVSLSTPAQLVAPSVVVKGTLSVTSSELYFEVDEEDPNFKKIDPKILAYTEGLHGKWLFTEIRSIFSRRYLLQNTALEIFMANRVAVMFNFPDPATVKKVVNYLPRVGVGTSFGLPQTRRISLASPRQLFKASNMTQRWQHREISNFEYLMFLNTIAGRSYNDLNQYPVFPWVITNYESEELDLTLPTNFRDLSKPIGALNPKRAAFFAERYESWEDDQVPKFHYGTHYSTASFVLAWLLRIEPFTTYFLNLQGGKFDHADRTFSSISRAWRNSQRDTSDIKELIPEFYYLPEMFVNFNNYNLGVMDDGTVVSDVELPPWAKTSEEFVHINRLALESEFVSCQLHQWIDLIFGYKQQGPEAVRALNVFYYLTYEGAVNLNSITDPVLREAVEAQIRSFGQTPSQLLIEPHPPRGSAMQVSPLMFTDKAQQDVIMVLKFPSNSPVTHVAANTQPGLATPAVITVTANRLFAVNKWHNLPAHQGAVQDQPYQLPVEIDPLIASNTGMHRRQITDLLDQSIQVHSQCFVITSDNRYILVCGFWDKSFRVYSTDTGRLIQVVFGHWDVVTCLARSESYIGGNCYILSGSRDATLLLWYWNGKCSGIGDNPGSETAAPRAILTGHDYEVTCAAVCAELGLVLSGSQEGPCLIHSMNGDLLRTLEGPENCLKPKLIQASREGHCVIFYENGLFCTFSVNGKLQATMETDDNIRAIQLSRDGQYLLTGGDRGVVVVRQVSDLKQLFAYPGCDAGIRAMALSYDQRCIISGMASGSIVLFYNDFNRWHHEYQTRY
Chain of UniProt P46734 (P46734 whole entry, looked up): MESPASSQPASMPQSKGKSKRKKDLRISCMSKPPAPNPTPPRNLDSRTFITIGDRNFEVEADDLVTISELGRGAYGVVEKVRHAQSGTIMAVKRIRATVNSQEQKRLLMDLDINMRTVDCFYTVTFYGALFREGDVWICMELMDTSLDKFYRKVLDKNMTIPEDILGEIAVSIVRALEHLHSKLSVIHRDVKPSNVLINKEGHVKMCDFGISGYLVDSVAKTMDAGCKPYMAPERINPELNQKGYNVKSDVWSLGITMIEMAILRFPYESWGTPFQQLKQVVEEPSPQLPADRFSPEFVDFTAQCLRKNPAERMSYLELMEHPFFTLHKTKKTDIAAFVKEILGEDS
Chain of UniProt P13473 (P13473 whole entry, looked up): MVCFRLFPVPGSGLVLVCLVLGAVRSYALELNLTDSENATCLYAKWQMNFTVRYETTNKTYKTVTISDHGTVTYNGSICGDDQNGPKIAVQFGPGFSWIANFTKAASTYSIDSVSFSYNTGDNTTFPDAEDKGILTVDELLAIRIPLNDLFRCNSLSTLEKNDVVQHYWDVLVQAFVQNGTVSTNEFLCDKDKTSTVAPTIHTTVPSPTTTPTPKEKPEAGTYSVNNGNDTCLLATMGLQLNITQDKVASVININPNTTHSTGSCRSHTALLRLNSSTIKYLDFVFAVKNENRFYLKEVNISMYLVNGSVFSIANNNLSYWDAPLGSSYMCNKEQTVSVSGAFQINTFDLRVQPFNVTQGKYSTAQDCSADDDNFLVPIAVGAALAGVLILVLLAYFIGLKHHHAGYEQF
Chain of UniProt Q8TBB5 (Q8TBB5 whole entry, looked up): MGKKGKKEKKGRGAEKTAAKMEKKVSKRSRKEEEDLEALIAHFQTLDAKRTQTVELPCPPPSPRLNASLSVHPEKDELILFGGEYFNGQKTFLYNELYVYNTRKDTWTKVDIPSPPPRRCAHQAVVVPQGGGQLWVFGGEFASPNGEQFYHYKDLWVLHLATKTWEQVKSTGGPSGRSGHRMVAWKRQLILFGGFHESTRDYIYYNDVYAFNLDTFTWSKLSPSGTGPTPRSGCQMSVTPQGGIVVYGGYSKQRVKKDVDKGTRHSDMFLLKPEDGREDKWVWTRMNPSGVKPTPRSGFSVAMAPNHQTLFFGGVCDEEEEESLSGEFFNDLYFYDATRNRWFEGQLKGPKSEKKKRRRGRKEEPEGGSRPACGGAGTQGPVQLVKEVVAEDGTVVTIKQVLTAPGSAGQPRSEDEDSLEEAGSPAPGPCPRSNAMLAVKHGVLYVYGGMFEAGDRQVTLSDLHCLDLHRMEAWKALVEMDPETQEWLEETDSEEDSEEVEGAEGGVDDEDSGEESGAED
Chain of UniProt Q14739 (Q14739 whole entry, looked up): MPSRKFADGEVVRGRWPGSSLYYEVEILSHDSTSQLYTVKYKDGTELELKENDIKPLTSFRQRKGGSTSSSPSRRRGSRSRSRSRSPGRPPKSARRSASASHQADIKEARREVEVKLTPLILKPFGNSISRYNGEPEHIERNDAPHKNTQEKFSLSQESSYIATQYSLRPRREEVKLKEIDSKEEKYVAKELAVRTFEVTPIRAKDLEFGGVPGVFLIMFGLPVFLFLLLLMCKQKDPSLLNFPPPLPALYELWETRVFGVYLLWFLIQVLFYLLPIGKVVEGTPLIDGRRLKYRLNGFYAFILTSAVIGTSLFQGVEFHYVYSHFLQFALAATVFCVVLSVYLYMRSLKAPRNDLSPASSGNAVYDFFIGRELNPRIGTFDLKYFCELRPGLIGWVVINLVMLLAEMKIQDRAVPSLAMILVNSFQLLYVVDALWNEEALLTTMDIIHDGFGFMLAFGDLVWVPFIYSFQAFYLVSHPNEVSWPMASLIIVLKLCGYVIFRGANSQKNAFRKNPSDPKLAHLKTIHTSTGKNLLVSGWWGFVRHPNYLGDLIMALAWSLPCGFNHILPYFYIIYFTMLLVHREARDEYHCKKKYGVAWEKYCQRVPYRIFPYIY
Chain of UniProt P43362 (P43362 whole entry, looked up): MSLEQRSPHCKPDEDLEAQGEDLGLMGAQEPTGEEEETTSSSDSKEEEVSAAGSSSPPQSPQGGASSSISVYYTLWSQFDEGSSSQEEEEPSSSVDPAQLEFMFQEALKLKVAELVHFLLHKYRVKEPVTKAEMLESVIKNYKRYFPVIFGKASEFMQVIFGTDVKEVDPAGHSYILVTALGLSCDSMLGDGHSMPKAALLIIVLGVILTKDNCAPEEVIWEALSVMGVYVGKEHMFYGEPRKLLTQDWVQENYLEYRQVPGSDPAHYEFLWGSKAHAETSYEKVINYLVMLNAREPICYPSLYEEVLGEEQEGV

log2 fold change, inactive:
LIMA1 isoform 4 (UniProt Q9UHB6) -0.025, MAGEC2 (UniProt Q9UBF1) -0.005, MAP2K3 isoform 3 (UniProt P46734) 0.042, MAGEA9 (UniProt P43362) 0.036, ILVBL (UniProt A1L0T0) 0.021, MDN1 (UniProt Q9NU22) 0.047, KIF21A isoform 4 (UniProt Q7Z4S6) 0.104, LNPK (UniProt Q9C0E8) 0.012, LRBA (UniProt P50851) 0.038, LEMD3 (UniProt Q9Y2U8) 0.023, LAMP2 (UniProt P13473) 0.007, KLHDC4 (UniProt Q8TBB5) 0.028, LBR (UniProt Q14739) 0.024, KHDC4 (UniProt Q7Z7F0) 0.049, MAP4K4 isoform 3 (UniProt O95819) -0.012, LEMD2 (UniProt Q8NC56) 0.017
